PubChem BioAssay AID886 (National Center for Advancing Translational Sciences (NCATS), 2007)
“And” between values parts separate entries of the source, which are not always exact repeats. Identical values can stand only once. About 2,500 (3.4%) of roughly 73,000 compounds were called active. Another 7% or so got no clear call; they are omitted. Calls come from the whole dose curve; as a rule, active = well fitted inhibition curve with a large enough effect; inconclusive = small, poorly fitted or top-dose-only effect; inactive = no such curve, though single readings can be large or run the other way. Shown is part of a subset that was picked to be rich in actives.

target: 3-hydroxyacyl-CoA dehydrogenase type-2 (Homo sapiens) (UniProt Q99714); experiment: qHTS Assay for Inhibitors of HADH2 (Hydroxyacyl-Coenzyme A Dehydrogenase, Type II); settings: recombinant HADH2, NADH fluorescence, beta-hydroxybutyryl-CoA; series mostly up to 57.1 µM; activity change, negative = inhibition: at the top concentration; note: nearly all actives have a fitted effect of over 60% in size
Outline: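 NADH fluorescence (ex 360/em 450 nm) read every 30 s for 4 min; activity taken as last-minus-first time point difference. Enzyme 20 nM, NAD+ 1 mM, beta-hydroxybutyryl-CoA 90 uM, pH 9.0 Tris buffer.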
% is set by controls: 0 for no effect and ±100 for the full control effect; potency is the fitted concentration of half-maximal effect.

Chain of 3-hydroxyacyl-CoA dehydrogenase type-2 (Homo sapiens) (Q99714 whole entry, looked up): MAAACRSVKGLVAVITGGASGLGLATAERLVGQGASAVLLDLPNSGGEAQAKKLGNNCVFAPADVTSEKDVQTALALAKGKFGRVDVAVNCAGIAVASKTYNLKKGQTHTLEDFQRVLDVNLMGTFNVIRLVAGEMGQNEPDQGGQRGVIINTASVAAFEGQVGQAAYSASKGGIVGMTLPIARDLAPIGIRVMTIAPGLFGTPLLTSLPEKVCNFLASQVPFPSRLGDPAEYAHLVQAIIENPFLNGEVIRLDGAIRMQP
Chain of 3-hydroxyacyl-CoA dehydrogenase type-2 (Homo sapiens) (Q99714 whole entry, looked up): as above

Row | Compound | activity change, negative = inhibition | Potency
1 | Cc1ccc(Br)cc1 | -4.88% (inactive) | –
2 | O=c1nc2s/c(=C\c3ccco3)c(=O)n2nc1Cc1ccccc1 | – | 7.94 µM (active)
3 | c1ccc(CSc2nnc(-c3ccco3)c(-c3ccco3)n2)cc1 | – | 5.01 µM (active)
4 | CO[C@@H]1/C=C\O[C@]2(C)Oc3c(C)c(O)c4c(O)c(c(CN(C)C)c(O)c4c3C2=O)NC(=O)/C(C)=C\C=C[C@@H](C)[C@@H](O)[C@H](C)[C@@H](O)[C@H](C)[C@H](OC(C)=O)[C@@H]1C | -4.82% [at 11.4 µM] (inactive) | –
5 | O=C(c1ccco1)N1CCC2(CC1)CCN(c1ncccn1)CC2 | -1.68% (inactive) | –
6 | Cc1cc(C)cc(C#CC2C=CC(Oc3ccc(C4CCCC4)cc3)C(CO)O2)c1 (stereo unspecified) | 10.7% [at 11.4 µM] (inactive) | –
7 | c1ccc2[nH]c(NCCN3CCOCC3)nc2c1 | -7.67% (inactive) | –
8 | N[C@@H](C(=O)O)c1ccc(P(=O)(O)O)cc1 | 11% (inactive) | –
9 | COc1ccc(C(=O)n2nc(-c3ccc(Cl)cc3)nc2N)cc1OC | 20% (inactive) | –
10 | C1=C(N2CCOCC2)/C(=C/c2nc3ccccc3[nH]2)CC1 | – | 3.98 µM (active)
11 | CCOc1cc(C2C(C(=O)OC)=CN(C3CCCC3)C=C2C(=O)OC)cc(Br)c1O | 106% (inactive) | –
12 | Cc1c(O)c(Br)c(C)c(O)c1Br (tested in a mixture with another compound) | – | 0.398 µM (active)
13 | COc1ccc(/C=C/NC(=O)c2ccc(OC)cc2)cc1 | -13.3% [at 11.4 µM] (inactive) | –
14 | O=C(OCC(COC(=O)c1ccccc1)(COC(=O)c1ccccc1)COC(=O)c1ccccc1)c1ccccc1 | 0.505% (inactive) | –
15 | CC(=NCc1ccco1)C1=C(O)c2ccccc2C1=O | -18% (inactive) | –
16 | CC(C)NC(=O)N1CC[C@@]2(CCCN(C(=O)c3cccn3C)C2)C1 | 6.58% (inactive) | –
17 | COC(=O)[C@@]1(Cc2ccccc2)[C@H]2c3cc(C(=O)N(C)C)n(CCSCCO)c3C[C@H]2CN1C(=O)c1ccccc1 | 6.25% (inactive) | –
18 | O=C(NCc1ccc2c(c1)OCO2)c1ccc2c(c1)C(=O)N(CC1CCCO1)C2=O (stereo unspecified) | -0.581% (inactive) | –
19 | COc1ccc(C[C@H](N)C(=O)N[C@@H]2[C@H](O)[C@H](n3cnc4c(N(C)C)ncnc43)O[C@@H]2CO)cc1 | -1.06% [at 25.6 µM] (inactive) | –
20 | Cn1c(=S)c2[nH]c(SCCCc3ccccc3)nc2n(C)c1=O | 7.85% [at 11.4 µM] (inactive) | –
21 | COc1ccc(CNC(=O)c2cc3c(=O)n4ccccc4nc3n(CC3CCCO3)c2=N)cc1 (stereo unspecified) | -24.1% (inactive) | –
22 | COc1cccc(Cn2c(=O)c(CCc3ccccc3)nc3cnc(N(C)C)nc32)c1 | 9.43% (inactive) | –
23 | CCCN1C2=C(C(=O)CCC2)C(c2ccc(O)c(Br)c2)C2=C1CCCC2=O | – | 15.8 µM (active)

Row | Compound | activity change, negative = inhibition | Potency
24 | CCN(CC)CCCCn1c(-c2ccccc2)nc2c(N3CCOCC3)nc(C)nc21 | – | inactive
25 | O=C1C(c2[nH]c3ccccc3c2O)=Nc2ccccc21 | 13.6% (inactive) | –
26 | Fc1ccc(-c2nnc3sc(-c4ccc5c(c4)OCO5)nn23)cc1 | – | 25.1 µM (active)
27 | Cc1nc2cnc(N3CCN(C)CC3)nc2n(C[C@H]2CCCO2)c1=O | 75.2% (inactive) | –
28 | COc1ccccc1N1CCN(CCN2C(=O)c3ccccc3C(C)(C)C2=O)CC1 | 5.74% (inactive) | –
29 | COC(=O)NC(c1ccccc1)[C@]1(C(C)=O)CCCC1=O (stereo partly specified) | 4.66% [at 11.4 µM] (inactive) | –
30 | Cn1c(=O)c2c(nc(CN3CCOCC3)n2Cc2ccccc2)n(C)c1=O | 6.36% (inactive) | –
31 | c1ccc(CSc2nnc(-c3ccco3)n2Cc2ccccc2)cc1 | 6.77% (inactive) | –
32 | CC(C)CSC[C@@H]1O[C@H](n2cnc3c(N)nccc32)[C@H](O)[C@@H]1O | 7.39% [at 11.4 µM] (inactive) | –
33 | CCOC(=O)c1cc2n(c1C)-c1ccccc1C2=O | 5.2% (inactive) | –
34 | O=c1cc(-c2ccccc2)[nH]c2nc(Cl)ccc12 | – | 25.1 µM (active)
35 | NS(=O)(=O)c1cc(C(=O)O)c(Cl)c([N+](=O)[O-])c1Cl | 11.6% [at 11.4 µM] (inactive) | –
36 | CCCc1nc2ccccc2c(=O)n1/N=C/c1ccc(O)c(O)c1 | 3.33% (inactive) | –
37 | COc1ccc(N2CCN(C3CC(=O)N(c4ccc5c(c4)OCCO5)C3=O)CC2)cc1 (stereo unspecified) | 8.93% (inactive) | –
38 | N#C/C(=C\c1ccc(O)c(O)c1)C(N)=O | – | 31.6 µM (active)
39 | c1ccc(Oc2ccccc2)cc1 | 4.03% (inactive) | –
40 | CCC(=O)Nc1ccc(C(=O)Nc2ccc3c(c2)C(=O)N(CC2CCCO2)C3=O)cc1 (stereo unspecified) | – | 10 µM (active)
41 | COc1ccc(CC(=O)Nc2ccc(-c3nnc(-c4ccc(C)cc4)o3)cc2)cc1 | – | 0.251 µM (active)
42 | CCOCCCNC(=O)c1c[nH]c2cc(C)ccc2c1=O | -1.39% (inactive) | –
43 | CS(=O)(=O)N1CCC2(CCN(c3ccncc3)CC2)CC1 | 2.81% (inactive) | –
44 | Cc1cccn2c(=O)c3cc(C#N)c(=NC(=O)c4cccnc4)n(CC4CCCO4)c3nc12 (stereo unspecified) | – | 25.1 µM (active)
45 | COc1cccc(Cn2c(=O)c(-c3ccccc3)nc3cnc(OC)nc32)c1 | 2.81% (inactive) | –
46 | CC(=O)Oc1cccc(N2C(=O)CC(Nc3ccc(N4CCOCC4)cc3)C2=O)c1 (stereo unspecified) | – | 15.8 µM (active)

Row | Compound | activity change, negative = inhibition | Potency
47 | Nc1ccc2c3c(cccc13)C(=O)NC2=O | 12.8% (inactive) | –
48 | O=C(O)c1nccnc1C(=O)Nc1ccc(Br)cn1 | -0.545% (inactive) | –
49 | Cc1ccc(OCCCC(=O)N2CCOCC2)c(C)c1 | – | inactive
50 | CN1CCc2nc(-c3ccccc3)c(-c3ccccc3)cc2C1 | -8.44% [at 11.4 µM] (inactive) | –
51 | CCOC(=O)Cc1csc(NC(=O)Nc2ccccc2)n1 | -0.891% (inactive) | –
52 | Cc1nc2nc(COc3ccccc3)[nH]n2c(=O)c1Cc1ccccc1 | 1.89% (inactive) | –
53 | CO[C@H]1COC(=O)C/C=C\[C@H](C)COC(=O)[C@@H](OCc2ccccc2)/C=C\[C@@H]1C | 8.32% [at 11.4 µM] (inactive) | –
54 | CCOC(=O)N/N=C1/C[C@@H](O)[C@@H](O)[C@@H]2[C@@H]3C(=O)N(CC)C(=O)[C@H]3CC[C@H]12 | 11.3% [at 11.4 µM] (inactive) | –
55 | COc1ncc2nc(-c3ccc(Cl)cc3)c(=O)n(-c3ccccc3)c2n1 | 0.99% (inactive) | –
56 | O=C(O)c1ccc(-n2cccc2)cc1O | -14.7% (inactive) | –
57 | c1ccc2c(Nc3ccncc3)nc(-c3ccc4c(c3)OCO4)nc2c1 | – | 25.1 µM (active)
58 | CNc1cc(-c2c(C)noc2C)ncn1 | 1.11% (inactive) | –
59 | Cc1ccc(OCC(=O)Nc2ccc(-c3nc4ncccc4o3)cc2)cc1 | -29.8% (inactive) | –
60 | O=C(O)[C@@H](S)[C@H](S)C(=O)O | – | 1 µM (active)
61 | O=C(c1ccco1)N1CCC2(CC1)CN(c1ncccn1)C2 | 2.51% (inactive) | –
62 | Oc1cc2c(cc1O)CN(C(=S)NCCc1ccc(Cl)cc1)CCC2 | – | 1.58 µM (active) and 631 nM (active)
63 | COc1ccc(C(=O)N2CCC[C@@]3(CCN(C(=O)NC(C)C)C3)C2)cc1 | -3.04% (inactive) | –
64 | O=c1[nH]nc(Cc2ccccn2)c2ccccc12 | -3.94% (inactive) | –
65 | O=C1[C@H]2[C@H]3[C@H](O)[C@H](O)C/C(=N/OCc4ccccc4)[C@H]3CC[C@@H]2C(=O)N1Cc1ccccc1 | -3.88% [at 11.4 µM] (inactive) | –
66 | Cc1nc2cnc(N3CCNCC3)nc2n(Cc2ccc(F)cc2)c1=O | -1.77% (inactive) | –
67 | COC(=O)c1ccccc1NC(=O)c1ccccc1NS(C)(=O)=O | -21.3% (inactive) | –
68 | O=C(c1cc(C(F)(F)F)cc(C(F)(F)F)c1)N1CCC2(CC1)CN(c1ccncc1)C2 | -2.98% (inactive) | –
69 | CCOc1ccc(-c2nnc3ccc(SC)nn23)cc1 | 9.93% (inactive) | –

Row | Compound | activity change, negative = inhibition | Potency
70 | CO[C@@H]1COC(=O)C/C=C\[C@H](C)[C@@H](NS(=O)(=O)c2ccc(C)cc2)COC(=O)C/C=C\[C@@H]1C | 6.59% [at 11.4 µM] (inactive) and 13.2% [at 11.4 µM] (inactive) | –
71 | CS(=O)(=O)N1CCC2(CC1)CN(Cc1cc(C(F)(F)F)cc(C(F)(F)F)c1)C2 | 7.84% (inactive) | –
72 | O=C(CNCCO)NC12CC3CC(CC(C3)C1)C2 | 5.37% (inactive) | –
73 | O=C(c1ccccc1)N1CCN(C(=O)N2CCCCC2)CC1 | – | inactive
74 | C=CC(=C)CCC=C(C)C | 6.01% (inactive) | –
75 | Cc1cccn2c(=O)c3cc(C(=O)NCc4ccccn4)n(C)c3nc12 | 27.5% (inactive) | –
76 | O=c1[nH]c(=O)c2nc3ccccc3nc2[nH]1 | -14% (inactive) | –
77 | Oc1c(CN2CCOCC2)ccc(CN2CCOCC2)c1O | – | 0.316 µM (active)
78 | COc1ccccc1CNc1nc(-c2c(C)noc2C)nc2ccccc12 | -25.4% (inactive) | –
79 | CN(CCc1ccccn1)S(=O)(=O)c1ccc2c3c(cccc13)C(=O)N2 | – | 31.6 µM (active)
80 | O=C(Cn1c(=O)sc2ccccc21)Nc1nc2c(s1)CCCC2 | -1.57% (inactive) | –
81 | CCOc1c(OC)cc(C2C(C#N)=C(N)Oc3n[nH]c(-c4ccncc4)c32)cc1OC (stereo unspecified) | – | 10 µM (active)
82 | COc1ccc(CCn2c(-c3ccco3)nc3nc4ccccc4nc32)cc1OC | -13.7% (inactive) | –
83 | COC(=O)C1=CN(C)C=C(C(=O)OC)C1c1ccc(Cl)cc1Cl | 16.3% (inactive) | –
84 | Cc1nc(C)c(C(=O)Nc2cccc(C)c2C)o1 | – | 10 µM (active)
85 | CCc1ccc(NC(=O)CSc2nc3ccccc3c(=O)n2CCN2CCOCC2)cc1 | 7.42% (inactive) | –
86 | CCCC(Cl)CCCC(Cl)CCC(Cl)CCC(Cl)CCC(Cl)CCCC(Cl)CCC (stereo unspecified) | 0.0337% (inactive) | –
87 | Cc1ccc(OCC(=O)Nc2ccc(-c3nnc(-c4ccco4)o3)cc2)cc1 | 13.8% (inactive) | –
88 | CC(C)[C@@H](OCc1ccccc1)[C@H](C)/C=N\OC[C@@H](C)[C@H](OCc1ccccc1)C(C)C | 1.49% [at 11.4 µM] (inactive) | –
89 | CCCc1nc2ccccc2c(C(=O)OCc2nnc(-c3cc(OC)c(OC)c(OC)c3)o2)c1CC | 11% (inactive) | –
90 | CN1CCN(CC(=O)C23CC4CC(CC(C4)C2)C3)CC1 | 1.99% (inactive) | –
91 | Oc1ccc(O)c2c(O)cccc12 | – | 1.26 µM (active)
